Screens as filed in PubChem BioAssay.
A selection: hits, their analogues and other compounds. The true share with any hit is near 7.5%.
ELG1 genotox – inducers of genotoxicity in HEK293T ELG1-luciferase cells | HEK293T ELG1-luciferase reporter, luminescence, 16 h | Potency, µM (highest dose often 46 µM), actives largely listed as activators | hit rate 1.3% among 330,000 | AID 504466; also: nearly all actives have a fitted effect of over 60% in size
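DMSO vehicle served as control against compound-treated ELG1-luciferase HEK293T cells; exposure lasted 16 hr at 37 °C and 5% CO2, followed by ONE-Glo luminescence detection after 30 min.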
NPC1 promoter act – activators of NPC1 promoter. Huh7 NPC1 promoter luciferase reporter, 24 h. Potency, µM (series often up to 9.22 µM), most hits filed as activators. hit rate 2.4% among 320,000. AID 485313; also: nearly all actives have a fitted effect of over 60% in size
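Huh7 cells stably carrying NPC1 promoter–luciferase, plated in Opti-MEM with 10% FBS for 2 h, were exposed to compound in DMSO for 24 h at 37 °C; luciferase reagent was added for 10 min and luminescence read.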
SMN2 splice enh – increases expression of the SMN2 splice variant; HEK293 SMN2-luciferase splicing reporter, luminescence, 30-36 h; Potency, µM (top dose mostly 46.1 µM), usual class: activators; hit rate 2.8% among 210,000; AID 1458; also: nearly all actives have a fitted effect of over 55% in size
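HEK293 cells carry an SMN2 […]–luciferase reporter in which exon 7 inclusion puts luciferase in frame. Cells were plated 10-12 h before compound addition, then incubated 30-36 h at 37C. ONE-Glo luminescence was read; sodium butyrate at 4.5 mM final served as control.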
Rab9 promoter act – activators of Rab9 promoter | Huh7 Rab9 promoter-luciferase reporter, luminescence, 24 h | Potency, µM (doses to about 9.22 µM), hits mostly activators | hit rate 2.8% among 320,000 | AID 485297; also: nearly all actives have a fitted effect of over 60% in size
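Huh7 cells stably carrying Rab9 promoter–luciferase reporter, plated 1500 cells/well, compound added after 2 h and incubated 24 h at 37 °C; luciferase luminescence then read after 10 min with detection reagent.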
FLuc counter – firefly luciferase modulation, counter-screen for miR-21 project; P08659; purified FLuc, Km substrates, luminescence inhibition; Potency, µM (titrated, usually from 57.5 µM), actives largely listed as inhibitors; hit rate 6.9% among 360,000; AID 588342; also: nearly all actives have a fitted effect of over 55% in size
Target sequence (P08659 whole entry, looked up): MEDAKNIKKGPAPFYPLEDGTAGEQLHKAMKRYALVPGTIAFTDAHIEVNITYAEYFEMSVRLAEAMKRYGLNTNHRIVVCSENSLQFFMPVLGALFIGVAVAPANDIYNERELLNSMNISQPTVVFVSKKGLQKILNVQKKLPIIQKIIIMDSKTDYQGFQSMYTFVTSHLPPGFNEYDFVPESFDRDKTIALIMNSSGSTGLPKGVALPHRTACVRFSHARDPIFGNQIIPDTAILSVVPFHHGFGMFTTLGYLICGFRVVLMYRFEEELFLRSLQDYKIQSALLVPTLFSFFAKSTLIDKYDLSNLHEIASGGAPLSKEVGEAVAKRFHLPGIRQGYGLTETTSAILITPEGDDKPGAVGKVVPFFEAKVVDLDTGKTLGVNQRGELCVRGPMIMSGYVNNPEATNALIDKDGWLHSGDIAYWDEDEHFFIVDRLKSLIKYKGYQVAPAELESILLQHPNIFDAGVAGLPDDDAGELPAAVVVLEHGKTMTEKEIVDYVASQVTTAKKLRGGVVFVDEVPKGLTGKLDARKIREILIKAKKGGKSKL
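Purified P. pyralis luciferase (10nM final) with 10uM D-luciferin and 10uM ATP (Km levels) in 50mM Tris acetate pH 7.5, 10mM Mg acetate, 0.01% Tween-20, 0.05% BSA; qHTS 6-point titration, ~60 µM downward; luminescence read.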
Luc counter – blocks Kinase-Glo luciferase, a counter-screen artifact; Kinase-Glo luciferase, ATP luminescence, 8 min; hit rate 0.28% among 200,000; Q27757; AID 1379; Potency, µM (series often up to 38.3 µM), usual class: inhibitors; also: nearly all actives have a fitted effect of over 60% in size
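Luminescence was the read-out, taken after 8-minute incubation at ambient temperature. Luciferase turned over luciferin with 10 uM ATP in imidazole pH 7.2 buffer containing KCl, MgCl2, Tween 20 and BSA.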
Numbers stand for hits; i = inactive; ? = inconclusive; nt = not tested or not shown; ! = not active in a repeat; [ ] = another dose, or the depositor's remark. Calls follow the shape of the dose curve; as a rule, active = well fitted curve in the direction sought with a large enough effect; inconclusive = small, poorly fitted or top-dose-only effect, or another doubt; inactive = no such curve, though single readings can be large; an effect the other way counts as inactive or inconclusive.

SMILES | ELG1 genotox | NPC1 promoter act | SMN2 splice enh | Rab9 promoter act | FLuc counter | Luc counter
N#C/C(=N\Nc1ccc(Cl)cc1)C(=N)N1CCCCC1 | i | 0.398µM | ? | nt | 1.69µM | i
O=C(N/N=C/c1c[nH]c2ccccc12)c1cccc(Cl)c1 | i | ? | nt | ? | 21µM | nt
COc1ccccc1C(=O)NCC(=O)OCCCOC(=O)CNC(=O)c1ccccc1OC | i | i | nt | i | i | nt
CCCc1cc(=O)[nH]c(SCC(=O)N2CCOCC2)n1 | i | i | nt | i | i | nt
COc1ccc(NC(=O)c2coc(=O)c3ccccc23)cc1OC | nt | nt | ? | nt | i | nt
CCCSCCCNC(=O)c1ccc2c(c1)nc1n2CCCCC1 | nt | nt | nt | nt | 15µM | nt
CSc1ccccc1NC(=O)Nc1ccc(F)c(Cl)c1 | i | i | i | i | 12µM | i
COc1ccc(NCc2nc3ccccc3n2CCOc2ccc(C)cc2)cc1 | ? | i | i | i | ? | i
Cc1cccn2cc(COc3ccc(-c4ccccc4)cc3)nc12 | ? | ? | nt | ? | 9.5µM | ?
COc1ccc(OCc2cc(C(=O)N(C)C3CCOCC3)no2)c2ccccc12 | i | ? | nt | ? | 15µM | nt
O=C(O)c1ccccc1-c1cn2cc(Cl)ccc2n1 | i | i | i | ? | 7.6µM | ?
O=C(Nc1ccccc1Cl)C1CC(=O)n2c(nc3ccccc32)N1 (stereo not given) | ? | i | i | i | i | i
Cc1ccccc1-c1ccc(C=Nc2c(C)n(C)n(-c3ccccc3)c2=O)o1 | i | i | i | i | 4.8µM | i
c1ccc2cc(-c3cc(-c4cc(-c5ccc6ccccc6c5)on4)no3)ccc2c1 | nt | nt | ? | nt | nt | i[7.66 µM]
O=C(CSc1nnc(-c2ccc(F)cc2)o1)N1CCCCC1 | 21µM | ? | nt | ? | ? | nt
Cc1ccc(S(=O)(=O)NC23CC4CC(CC(C4)C2)C3)cc1 | i | i | nt | i | nt | nt
Cc1cccc(/C=N/n2c(C)nnc2C)c1 | i | i | i | i | i | i
C/C(=N\NC(=O)c1ccccc1)c1ccc2c(c1)OCO2 | 18µM | ? | i | 2.8µM | 15µM | i
O=C(NCCN1C(=O)S/C(=C\c2cccnc2)C1=O)c1cc(S(=O)(=O)N2CCOCC2)ccc1F | i | i | nt | i | i | nt
COC(=O)C1=CN(c2ccc(F)cc2)C=C(C(=O)OC)C1c1ccc(O)cc1 | i | i | nt | i | i | nt
CCc1ccc(C(=O)COC(=O)CNC(=O)C2CCCCC2)cc1 | i | i | nt | i | 0.85µM | nt
CCCc1ccc(OCC(=O)O)cc1 | i | i | i | i | ? | i
O=C(c1ccc(Cl)cc1)c1coc2ccc(O)cc12 | i | ? | i | ? | 3.8µM | i
CCC1CN(C(=O)N2CCC(C(=O)NCCc3ccc(Cl)cc3)CC2)c2ccccc2O1 (stereo not given) | nt | nt | nt | nt | i | nt
Cc1ccc(NC(=O)C23CCC(C)(C(=O)[C@H]2Br)C3(C)C)cc1 (stereo not given in full) | i | i | nt | i | i | nt
SMILES | ELG1 genotox | NPC1 promoter act | SMN2 splice enh | Rab9 promoter act | FLuc counter | Luc counter
Cc1nc2nc(-c3ccc(Cl)cc3)[nH]n2c(=O)c1C | ? | 2.51µM | ? | 2.24µM | 6.01µM | i
CCc1ccc(C(=O)N/N=C(\C)c2ccncc2)s1 | ? | 3.5µM | nt | 3.2µM | 17µM | nt
c1ccc(-c2ccccc2-c2nc(-c3ccncc3)no2)cc1 | i | i | 3.2µM | i | i | i
Cc1ccc(C(=O)N/C(=C/c2ccco2)C(=O)NCCc2c[nH]c3ccccc23)cc1 | i | i | i | i | 15µM | i
Cc1cc(C(=O)CNCc2ccco2)c(C)n1-c1ccc(F)cc1 | ? | 1.58µM | i | 2µM | 3.38µM | i
COc1ccc(/C=C/C(=O)NC(=S)NNC(=O)c2cccnc2)cc1 | i | i | i | i | 24µM | i
Cc1cc(NC(=O)CSc2nnc(-c3ccco3)o2)no1 | nt | nt | i | nt | i | i
Brc1ccccc1OCCOc1cccc2cccnc12 | i | i | ? | i | 12µM | i
CC1CCN(Cc2c(O)ccc3c(=O)c(-c4nc5ccccc5s4)c(N)oc23)CC1 | i | i | i | i | 11µM | i
COc1ccc(OC)c(NC(=O)COC(=O)c2cc3c(s2)CCC3)c1 | i | i | i | i | i | i
CSc1ccc(NC(=O)Nc2cc(C)ccn2)cc1 | ? | 0.501µM | 1.58µM | 0.447µM | 0.301µM | i[7.66 µM]
CCCCCN(C(=O)CCC(=O)OCC(=O)N(CC)C1CCCCC1)c1c(N)n(CCCC)c(=O)[nH]c1=O | i | i | nt | i | i | nt
Cc1ccc(-c2cc(C(=O)N3CCCC3)c3ccccc3n2)s1 | i | i | nt | i[1.84 µM] | 5.4µM | nt
CCCn1nnc(NC(=O)c2ccc3c(c2)OCO3)n1 | ? | 2.8µM | nt | 1.6µM | 19µM | nt
Clc1ccc(-c2noc(COc3ccccc3)n2)cc1 | i | i | i | i | 13.5µM | i
CCCCC(C(=O)NC1CCCC1)N(C(=O)c1snc(C(N)=O)c1N)c1ccc(OCC)cc1 (stereo not given) | i | i | nt | i | i | nt
c1ccc2[nH]c(CSc3nc4ccccc4s3)nc2c1 | i | i | i | i | 15µM | i
CCSc1nnc(NC(=O)c2cc3c(s2)CCCC3)s1 | i | 2.5µM | ? | 1.6µM | ? | i
COCCOC(=O)c1c(C)n(S(=O)(=O)c2ccc(C)cc2)c2ccc(NS(=O)(=O)c3ccc(C)cc3)cc12 | nt | nt | i | nt | i | nt
O=c1c2c(nc3cc(-c4cccc(F)c4)[nH]n13)CCC2 | ? | 1.6µM | 8.9µM | 1.1µM | 6µM | i
CN(CC(=O)Nc1ccccc1C(F)(F)F)C(=O)c1cccc(-n2cccc2)c1 | i | i | nt | i | i | nt
CC(Cc1cccnc1)NC(=O)c1cc(COc2ccc(F)cc2F)on1 (stereo not given) | i | i | nt | i | i | nt
CCCCCCCCCCCCC1CO1 (stereo not given) | nt | nt | i | nt | nt | nt
Cc1nnc(N2C(=O)c3oc4ccccc4c(=O)c3C2c2cccc(OCCC(C)C)c2)s1 (stereo not given) | nt | nt | i | nt | i | nt
CCn1cc(CNC(=O)c2cc(-c3ccc(C)cc3)nc3ccc(Br)cc23)c(C)n1 | nt | nt | i | nt | ? | nt
SMILES | ELG1 genotox | NPC1 promoter act | SMN2 splice enh | Rab9 promoter act | FLuc counter | Luc counter
CSc1ncc(C(=O)NCc2ccc(F)cc2)c(-c2ccccc2)n1 | nt | nt | nt | nt | i | nt
Cc1ccc(C)c(NC(=O)CN2C(=O)c3cccc4cccc2c34)c1 | nt | nt | i | nt | i | nt
O=C(Nc1nnc(S(=O)(=O)Nc2ccccc2)s1)c1ccccc1Cl | i | i | nt | i | 9.5µM! | nt
CC(=O)c1ccc(NC(=S)NNC(=O)c2ccncc2)cc1 | i | i | i | i | 19µM | i
Nn1c(Cc2ccccc2)nc2cc(Cl)ccc2c1=O | i | i | nt | i | i | nt
Cc1ccc(-c2nc(-c3ccncc3)no2)cc1C | 2.3µM | 0.71µM | nt | 0.56µM | 0.76µM | nt
Cc1ccc([N+](=O)[O-])cc1S(=O)(=O)Nc1ccccn1 | i | i | i | i | i | i
